In ChEMBL document CHEMBL3988442, “University of Dundee, Small-Polar-MMV Screening Library” (2021) one finds Percent Effect data, which are given here for 5 compounds.

Set-up in all cases: scale not given: direction of the effect not stated beside the values
Test [1] deals with Protein translocase subunit SecA (Escherichia coli (strain K12)) (UniProt P10408). The test is described as follows: Assay to Identify E. coli SecA ATPase Inhibitors. Format: functional. The settings on record: 30 µM.
Test [2] concerns the target T1, Ubiquitin-activating enzyme e1, putative (Leishmania donovani (strain BPK282A1)) (UniProt E9BSI1).
T1 sequence (whole entry): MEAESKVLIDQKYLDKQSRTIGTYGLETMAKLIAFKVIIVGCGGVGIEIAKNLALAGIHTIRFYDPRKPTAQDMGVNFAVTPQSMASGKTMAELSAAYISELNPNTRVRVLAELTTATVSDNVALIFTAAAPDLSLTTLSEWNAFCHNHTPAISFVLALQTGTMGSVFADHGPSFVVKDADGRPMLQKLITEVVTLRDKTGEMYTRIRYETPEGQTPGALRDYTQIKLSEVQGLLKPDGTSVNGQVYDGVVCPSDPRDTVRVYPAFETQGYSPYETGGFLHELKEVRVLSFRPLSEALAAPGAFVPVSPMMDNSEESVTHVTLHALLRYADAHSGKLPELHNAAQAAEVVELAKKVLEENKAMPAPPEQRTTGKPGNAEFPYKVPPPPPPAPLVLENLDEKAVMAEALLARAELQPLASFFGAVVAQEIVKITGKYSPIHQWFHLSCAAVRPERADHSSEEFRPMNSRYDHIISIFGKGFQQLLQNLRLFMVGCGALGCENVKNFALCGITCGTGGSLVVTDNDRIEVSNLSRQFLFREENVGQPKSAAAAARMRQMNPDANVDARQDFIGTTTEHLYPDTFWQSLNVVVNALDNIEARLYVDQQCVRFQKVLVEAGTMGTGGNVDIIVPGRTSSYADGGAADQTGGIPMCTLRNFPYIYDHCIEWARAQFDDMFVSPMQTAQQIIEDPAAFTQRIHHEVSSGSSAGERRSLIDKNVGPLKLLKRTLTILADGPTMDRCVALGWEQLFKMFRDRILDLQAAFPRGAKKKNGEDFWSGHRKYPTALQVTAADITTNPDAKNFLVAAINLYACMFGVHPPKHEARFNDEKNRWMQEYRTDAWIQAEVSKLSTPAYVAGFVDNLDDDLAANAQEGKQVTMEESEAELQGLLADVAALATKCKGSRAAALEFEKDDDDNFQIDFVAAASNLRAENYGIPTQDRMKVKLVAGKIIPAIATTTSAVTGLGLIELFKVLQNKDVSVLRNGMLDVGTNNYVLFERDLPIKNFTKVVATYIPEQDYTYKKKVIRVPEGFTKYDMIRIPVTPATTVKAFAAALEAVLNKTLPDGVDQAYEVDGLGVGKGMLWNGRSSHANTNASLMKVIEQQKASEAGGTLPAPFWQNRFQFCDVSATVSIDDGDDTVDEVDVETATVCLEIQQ
Nature of the test: Leishmania donovani Ubiquitin Activating Enzyme (LdE1). Format: functional. The note with it: 30 µM.

Test [3] concerns the target Sialic acid-binding Ig-like lectin 9 (Homo sapiens) (UniProt Q9Y336). Nature of the test: Hs-Siglec9 ALPHAscreen SOP 20170721. The settings on record: 10 µM. In general terms: Bead proximity is the source of the signal in Alpha formats.
For another test, the system named is Trypanosoma cruzi. Nature of the test: Trypanosoma cruzi phosphomannomutase and mannose-1-phosphate guanylyltransferase assay. Format: functional. The settings on record: 10 µM.
Test [4] addresses T2, Arginase-2, mitochondrial (Homo sapiens) (UniProt P78540).
T2 sequence (whole entry): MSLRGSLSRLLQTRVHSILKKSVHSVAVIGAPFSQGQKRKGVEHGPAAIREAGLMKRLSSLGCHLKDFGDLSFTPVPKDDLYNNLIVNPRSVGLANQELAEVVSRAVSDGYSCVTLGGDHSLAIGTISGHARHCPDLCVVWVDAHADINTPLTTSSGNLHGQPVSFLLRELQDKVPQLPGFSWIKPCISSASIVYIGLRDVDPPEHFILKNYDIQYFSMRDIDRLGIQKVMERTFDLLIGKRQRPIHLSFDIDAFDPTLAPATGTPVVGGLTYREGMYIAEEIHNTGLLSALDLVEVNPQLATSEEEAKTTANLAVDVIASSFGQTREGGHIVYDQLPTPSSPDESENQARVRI
Nature of the test: in vitro enzyme assay to detect the production of urea directly proportional to the activity of Arginase II. Further: in the data most compounds retested in dose-response had high values. It counts as functional. The settings on record: 33.3 µM.

Test [5] deals with T3, Proteasome subunit beta (Trypanosoma cruzi) (UniProt O96673).
T3 sequence (whole entry): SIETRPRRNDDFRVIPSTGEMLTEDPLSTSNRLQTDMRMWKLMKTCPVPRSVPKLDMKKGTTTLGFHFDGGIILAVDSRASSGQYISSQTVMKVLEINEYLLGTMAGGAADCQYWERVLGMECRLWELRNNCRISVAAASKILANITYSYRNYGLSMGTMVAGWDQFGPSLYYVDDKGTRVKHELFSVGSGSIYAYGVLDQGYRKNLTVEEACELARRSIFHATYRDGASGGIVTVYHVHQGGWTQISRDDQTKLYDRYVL
The test is described as follows: Trypanosoma cruzi proteasome chymotrypsin-like activity (TcProtChymo) assay. Further: in the data most compounds retested in dose-response had high values. It counts as functional. The settings on record: 9.37 µM.

The species named for another test is Homo sapiens. Nature of the test: To identify inhibition of the IFN signalling (Jak-Stat) pathway via expression of an eGFP reporter gene under the control of an IFN-stimulated response element (ISRE) containing MxA promoter. The note with it: 30 µM. It counts as functional. On the technique in general: In a reporter assay the amount or activity of a reporter protein is the signal.

For test [6], the target named is T4, Tyrosyl-tRNA synthetase, putative (Trypanosoma cruzi (strain CL Brener)) (UniProt Q4DSP6).
T4 sequence (whole entry): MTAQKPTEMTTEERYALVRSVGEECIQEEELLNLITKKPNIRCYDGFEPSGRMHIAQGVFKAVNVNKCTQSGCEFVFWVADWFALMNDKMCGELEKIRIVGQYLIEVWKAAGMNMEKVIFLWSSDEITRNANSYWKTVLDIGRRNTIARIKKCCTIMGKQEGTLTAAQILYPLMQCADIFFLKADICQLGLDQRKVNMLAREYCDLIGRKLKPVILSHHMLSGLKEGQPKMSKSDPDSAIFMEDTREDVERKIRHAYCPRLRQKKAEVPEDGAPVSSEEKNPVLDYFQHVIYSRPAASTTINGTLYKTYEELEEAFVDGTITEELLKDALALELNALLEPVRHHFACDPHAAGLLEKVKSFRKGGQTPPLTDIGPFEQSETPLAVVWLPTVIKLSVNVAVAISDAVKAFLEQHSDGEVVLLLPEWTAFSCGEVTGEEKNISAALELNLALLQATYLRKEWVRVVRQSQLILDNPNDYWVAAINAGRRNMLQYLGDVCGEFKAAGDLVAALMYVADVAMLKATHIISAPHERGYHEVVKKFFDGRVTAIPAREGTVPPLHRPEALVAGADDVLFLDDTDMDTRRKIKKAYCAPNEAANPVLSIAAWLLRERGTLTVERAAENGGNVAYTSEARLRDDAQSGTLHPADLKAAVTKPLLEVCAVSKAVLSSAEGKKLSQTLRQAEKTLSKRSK
Nature of the test: Trypanosoma cruzi tyrosyl tRNA synthetase (TcYRS) _High Tyrosine SOP. Further: in the data most compounds retested in dose-response had high values. It counts as functional. The note with it: 30 µM.

Test [7] addresses T4, Tyrosyl-tRNA synthetase, putative (Trypanosoma cruzi (strain CL Brener)). Nature of the test: Trypanosoma cruzi tyrosyl tRNA synthetase (TcYRS) SOP. The note with it: 30 µM. It counts as functional.
Test [8] has as its target Chromo domain-containing protein 1 (Saccharomyces cerevisiae (strain ATCC 204508 / S288c) (Baker's yeast)) (UniProt P32657). Nature of the test: ScCHD-1 Enzyme Inhibition Assay. Further: in the data most compounds retested in dose-response had high values. Format: functional. The note with it: 30 µM.

For some assays here: Entries with a potency or affinity are not part of this list.

Chain of Chromo domain-containing protein 1 (Saccharomyces cerevisiae (strain ATCC 204508 / S288c) (Baker's yeast)) (P32657 whole entry, the tested form may be a part): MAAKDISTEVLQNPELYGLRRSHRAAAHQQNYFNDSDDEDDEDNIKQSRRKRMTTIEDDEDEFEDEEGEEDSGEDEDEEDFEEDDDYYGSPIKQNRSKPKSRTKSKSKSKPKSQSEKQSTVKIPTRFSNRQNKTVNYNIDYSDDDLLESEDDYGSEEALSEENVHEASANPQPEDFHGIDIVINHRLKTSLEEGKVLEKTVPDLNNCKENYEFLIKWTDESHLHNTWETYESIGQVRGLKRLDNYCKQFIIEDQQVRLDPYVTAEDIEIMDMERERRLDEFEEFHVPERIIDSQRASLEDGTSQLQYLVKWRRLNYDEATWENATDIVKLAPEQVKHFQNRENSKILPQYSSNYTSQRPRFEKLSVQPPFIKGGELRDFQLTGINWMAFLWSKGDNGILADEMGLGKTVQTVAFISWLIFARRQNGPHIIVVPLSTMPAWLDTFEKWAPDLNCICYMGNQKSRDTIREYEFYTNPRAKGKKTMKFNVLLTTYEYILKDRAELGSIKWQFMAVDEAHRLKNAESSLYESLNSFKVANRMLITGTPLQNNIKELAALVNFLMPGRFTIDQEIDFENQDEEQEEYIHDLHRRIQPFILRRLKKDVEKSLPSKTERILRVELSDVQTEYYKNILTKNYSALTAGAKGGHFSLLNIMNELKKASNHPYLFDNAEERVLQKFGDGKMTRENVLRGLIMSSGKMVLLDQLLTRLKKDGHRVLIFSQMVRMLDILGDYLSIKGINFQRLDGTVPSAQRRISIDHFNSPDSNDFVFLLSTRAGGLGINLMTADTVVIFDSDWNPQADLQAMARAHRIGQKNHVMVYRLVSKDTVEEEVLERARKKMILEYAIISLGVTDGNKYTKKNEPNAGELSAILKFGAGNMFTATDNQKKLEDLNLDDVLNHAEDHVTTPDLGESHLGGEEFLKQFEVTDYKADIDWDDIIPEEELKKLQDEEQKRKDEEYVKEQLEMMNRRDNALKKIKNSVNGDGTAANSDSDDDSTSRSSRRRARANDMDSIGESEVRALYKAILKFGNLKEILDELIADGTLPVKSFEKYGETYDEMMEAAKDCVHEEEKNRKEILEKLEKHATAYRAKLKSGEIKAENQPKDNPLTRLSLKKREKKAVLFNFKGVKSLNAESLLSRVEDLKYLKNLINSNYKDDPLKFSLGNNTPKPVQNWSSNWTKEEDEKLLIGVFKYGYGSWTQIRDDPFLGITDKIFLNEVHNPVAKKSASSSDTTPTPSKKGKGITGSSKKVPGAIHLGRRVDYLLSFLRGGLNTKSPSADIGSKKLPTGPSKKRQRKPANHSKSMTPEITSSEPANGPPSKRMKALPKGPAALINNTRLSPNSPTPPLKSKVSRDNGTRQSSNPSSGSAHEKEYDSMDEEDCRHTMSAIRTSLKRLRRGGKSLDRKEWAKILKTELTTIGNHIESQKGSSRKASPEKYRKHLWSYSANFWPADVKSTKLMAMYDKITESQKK
Chain of Protein translocase subunit SecA (Escherichia coli (strain K12)) (P10408 whole entry): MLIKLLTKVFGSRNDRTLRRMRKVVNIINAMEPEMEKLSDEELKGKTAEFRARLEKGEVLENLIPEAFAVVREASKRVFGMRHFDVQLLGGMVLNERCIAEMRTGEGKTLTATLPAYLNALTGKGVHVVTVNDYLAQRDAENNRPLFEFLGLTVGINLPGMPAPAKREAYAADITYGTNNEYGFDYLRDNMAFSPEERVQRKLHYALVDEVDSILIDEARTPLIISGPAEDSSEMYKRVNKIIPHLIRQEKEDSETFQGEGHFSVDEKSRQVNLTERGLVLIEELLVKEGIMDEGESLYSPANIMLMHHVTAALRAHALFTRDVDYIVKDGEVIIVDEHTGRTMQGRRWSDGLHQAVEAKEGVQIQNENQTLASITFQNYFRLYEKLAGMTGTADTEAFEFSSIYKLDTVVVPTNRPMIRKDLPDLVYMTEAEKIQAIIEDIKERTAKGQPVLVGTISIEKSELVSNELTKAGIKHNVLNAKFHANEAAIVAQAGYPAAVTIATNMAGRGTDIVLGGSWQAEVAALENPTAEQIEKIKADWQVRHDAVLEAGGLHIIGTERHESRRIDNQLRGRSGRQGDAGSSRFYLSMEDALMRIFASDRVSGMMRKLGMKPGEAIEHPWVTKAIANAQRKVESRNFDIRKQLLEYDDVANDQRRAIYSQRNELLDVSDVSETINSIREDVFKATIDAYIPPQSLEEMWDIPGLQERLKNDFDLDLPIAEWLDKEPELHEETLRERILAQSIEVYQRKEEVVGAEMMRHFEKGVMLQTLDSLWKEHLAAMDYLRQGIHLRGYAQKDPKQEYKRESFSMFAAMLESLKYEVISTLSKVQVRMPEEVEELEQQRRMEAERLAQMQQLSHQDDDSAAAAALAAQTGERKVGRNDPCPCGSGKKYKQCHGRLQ
Chain of Sialic acid-binding Ig-like lectin 9 (Homo sapiens) (Q9Y336 whole entry): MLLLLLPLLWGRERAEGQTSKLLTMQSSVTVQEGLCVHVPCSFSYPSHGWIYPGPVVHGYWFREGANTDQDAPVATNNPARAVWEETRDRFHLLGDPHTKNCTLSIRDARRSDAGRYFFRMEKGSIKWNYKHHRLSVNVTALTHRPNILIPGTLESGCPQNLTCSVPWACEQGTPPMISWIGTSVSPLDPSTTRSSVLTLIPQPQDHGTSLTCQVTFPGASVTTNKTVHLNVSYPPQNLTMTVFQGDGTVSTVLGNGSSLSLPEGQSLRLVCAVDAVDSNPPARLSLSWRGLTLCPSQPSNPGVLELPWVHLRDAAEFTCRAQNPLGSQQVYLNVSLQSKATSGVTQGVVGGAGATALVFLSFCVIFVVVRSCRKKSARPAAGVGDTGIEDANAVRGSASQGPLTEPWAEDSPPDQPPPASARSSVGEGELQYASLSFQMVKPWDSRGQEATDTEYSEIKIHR

As for `CCCn1ncc2c(C(=O)Nc3cnn(CC)c3C)cc(C3CC3)nc21`, the Percent Effect is 1.41% in test [1]; 12% in test [2]; -1.57% in test [3]; 2.76% in the test with Trypanosoma cruzi; 3.98% in [4]; 17.4% in test [5]. The Percent Effect in the test filed under Homo sapiens was 2.46%; in test [6] it was 2.12%; in [7], 12.5%; in test [8] it was -24.6%.

For the compound `COc1ccc(OC)c(Sc2ncccc2C(=O)N(C)CCC#N)c1`, the Percent Effect in test [1] was -2.48%; in [2], 16.9%; in test [3] it was -3.09%; in the test on Trypanosoma cruzi, 0.75%; in test [4] it was 0%; in [5], 15.5%. Further, the Percent Effect in the test filed under Homo sapiens is 32.7%; in [6], 4.83%; in test [7], 10%; in [8], -12.2%.

Take `CC(C)N(Cc1cccc(F)c1)Cc1nc2c(cnn2C)c(=O)[nH]1`: the Percent Effect in [1] is -1.46%; in test [2] it was 7.69%; in test [3] it was 6.74%; in the test with Trypanosoma cruzi, 0.469%; in test [4], 3.28%; in test [5], 1.79%. For the same compound, the Percent Effect was 5.6% in the test filed under Homo sapiens, 3.35% in test [6], 13.2% in test [7] and -4.1% in test [8].

Regarding `CCOC1CCCN(C(=O)c2sccc2-n2cnnn2)C1` (stereo not given), the Percent Effect in test [1] is -1.7%; in [2] it was 20.5%; in test [3], -9.12%; with Trypanosoma cruzi, 8.73%; in [4], -1.23%; in [5] it was 13.1%. The Percent Effect in the test listed under Homo sapiens was 21.5%; in test [6] it was 8.13%; in test [7] it was 22.9%; in [8], -4.42%.

With `Cc1nn(C)c(N(C)C)c1CNCCCN(C)S(C)(=O)=O`, the Percent Effect was -1.22% in test [1]; 12.8% in [2]; -8.74% in test [3]; -3.47% in the test on Trypanosoma cruzi; 5.33% in test [4]; 10.2% in test [5]. Further, the Percent Effect in the test filed under Homo sapiens is 4.19%; in test [6], 2.39%; in test [7] it was 18.1%; in test [8] it was -3.07%.
